Measured values from the supplement of paper PMC11732987, “Enantioselective OTUD7B fragment discovery through chemoproteomics screening and high-throughput optimisation” (Communications Chemistry, 2025).

Experiments:
Assay in all cases: log2 ratio of Biotin-Ahx-Ub-VS probe labelling (fragment/DMSO); higher = less target engagement (more negative = stronger competition), active = hit call of the paper (q ≤ 0.05, log2 ratio ≤ -1)
Settings in all cases: compound concentration: 200 uM; treatment time: 3 h
ALG13 = target: T1, ALG13 (UniProt Q9NP73)
T1 sequence (whole entry): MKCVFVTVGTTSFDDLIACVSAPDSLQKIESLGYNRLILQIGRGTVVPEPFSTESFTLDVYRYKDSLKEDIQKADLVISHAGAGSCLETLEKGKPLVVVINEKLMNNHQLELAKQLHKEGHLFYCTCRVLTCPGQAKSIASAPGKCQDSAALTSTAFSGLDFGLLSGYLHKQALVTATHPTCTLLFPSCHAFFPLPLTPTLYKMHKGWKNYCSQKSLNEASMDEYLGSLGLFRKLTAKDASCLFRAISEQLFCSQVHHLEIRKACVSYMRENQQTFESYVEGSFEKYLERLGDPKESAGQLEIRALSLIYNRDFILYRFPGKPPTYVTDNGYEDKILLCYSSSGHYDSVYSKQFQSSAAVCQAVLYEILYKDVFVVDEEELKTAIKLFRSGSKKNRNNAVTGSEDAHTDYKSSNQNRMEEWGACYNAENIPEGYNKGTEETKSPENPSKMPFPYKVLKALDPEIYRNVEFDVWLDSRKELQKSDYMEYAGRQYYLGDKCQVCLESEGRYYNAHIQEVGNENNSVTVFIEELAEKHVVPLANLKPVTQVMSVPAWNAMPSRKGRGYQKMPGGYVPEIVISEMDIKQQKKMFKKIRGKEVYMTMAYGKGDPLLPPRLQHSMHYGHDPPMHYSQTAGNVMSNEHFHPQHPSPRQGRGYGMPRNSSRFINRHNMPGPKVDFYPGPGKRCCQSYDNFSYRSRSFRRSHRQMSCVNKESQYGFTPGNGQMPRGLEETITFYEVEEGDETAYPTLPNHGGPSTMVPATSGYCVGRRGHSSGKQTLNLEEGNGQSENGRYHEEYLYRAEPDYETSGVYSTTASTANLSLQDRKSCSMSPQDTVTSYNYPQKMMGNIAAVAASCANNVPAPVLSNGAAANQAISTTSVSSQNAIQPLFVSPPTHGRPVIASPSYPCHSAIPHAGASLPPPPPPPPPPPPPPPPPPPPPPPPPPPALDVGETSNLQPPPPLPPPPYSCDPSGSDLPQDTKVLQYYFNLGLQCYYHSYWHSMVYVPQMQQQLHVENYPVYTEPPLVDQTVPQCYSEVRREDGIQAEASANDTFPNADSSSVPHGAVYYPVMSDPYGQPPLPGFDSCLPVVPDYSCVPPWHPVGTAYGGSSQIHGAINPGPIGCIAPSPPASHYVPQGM
In short: (§1)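 Fragment (200 µM) or vehicle was incubated for 3 h with triplicate HEK293T lysate samples of 495 µg, which were then treated with Biotin-Ahx-Ub-VS at 0.5 µM final for 1 h. Labelled DUBs were enriched on NeutrAvidin, digested with LysC and trypsin, and analysed by diaPASEF LC-MS/MS. Values are average log2 fragment/vehicle ratios from an unpaired t-test on global-median-normalised Spectronaut label-free quantities, using proteins with ≥2 unique peptides.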

ATXN3 = ATXN3 (UniProt P54252)
In short: as §1

BAP1 = target: T2, BAP1 (UniProt Q92560)
T2 sequence (whole entry): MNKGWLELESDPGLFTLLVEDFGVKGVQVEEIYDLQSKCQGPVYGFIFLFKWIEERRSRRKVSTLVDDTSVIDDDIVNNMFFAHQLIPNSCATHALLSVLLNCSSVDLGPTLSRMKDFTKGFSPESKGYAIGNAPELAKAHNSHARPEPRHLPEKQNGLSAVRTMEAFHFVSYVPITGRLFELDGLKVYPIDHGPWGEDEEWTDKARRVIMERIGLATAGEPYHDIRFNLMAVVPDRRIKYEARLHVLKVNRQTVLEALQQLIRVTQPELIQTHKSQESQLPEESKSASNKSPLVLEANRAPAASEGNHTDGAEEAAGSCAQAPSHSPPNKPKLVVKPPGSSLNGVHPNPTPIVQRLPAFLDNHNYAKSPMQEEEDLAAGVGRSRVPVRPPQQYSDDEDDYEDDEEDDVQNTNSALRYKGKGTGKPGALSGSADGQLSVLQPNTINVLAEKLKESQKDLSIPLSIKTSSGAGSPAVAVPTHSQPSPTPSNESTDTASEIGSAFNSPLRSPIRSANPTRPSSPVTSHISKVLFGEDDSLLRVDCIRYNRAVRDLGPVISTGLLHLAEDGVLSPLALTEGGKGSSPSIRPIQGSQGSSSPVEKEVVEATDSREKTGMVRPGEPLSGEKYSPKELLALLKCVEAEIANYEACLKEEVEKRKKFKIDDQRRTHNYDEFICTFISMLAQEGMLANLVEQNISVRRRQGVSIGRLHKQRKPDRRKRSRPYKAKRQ
In short: as §1

EIF3F = EIF3F (UniProt O00303)
In short: as §1

EIF3H = EIF3H (UniProt O15372)
In short: as §1

FAM105A = target: T3, FAM105A (UniProt Q9NUU6)
T3 sequence (whole entry): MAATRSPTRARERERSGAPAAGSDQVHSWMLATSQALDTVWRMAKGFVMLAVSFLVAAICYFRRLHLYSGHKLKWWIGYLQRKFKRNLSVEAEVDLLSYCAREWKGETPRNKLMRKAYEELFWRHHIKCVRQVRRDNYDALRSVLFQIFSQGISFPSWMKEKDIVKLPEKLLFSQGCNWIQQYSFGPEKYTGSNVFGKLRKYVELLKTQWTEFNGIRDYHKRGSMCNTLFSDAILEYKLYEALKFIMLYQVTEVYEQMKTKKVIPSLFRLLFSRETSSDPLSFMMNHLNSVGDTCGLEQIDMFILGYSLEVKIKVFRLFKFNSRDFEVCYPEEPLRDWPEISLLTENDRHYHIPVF
In short: as §1

OTUB1 = OTUB1 (UniProt Q96FW1)
In short: as §1

OTUD4 = target: T4, OTUD4 (UniProt Q01804)
T4 sequence (whole entry): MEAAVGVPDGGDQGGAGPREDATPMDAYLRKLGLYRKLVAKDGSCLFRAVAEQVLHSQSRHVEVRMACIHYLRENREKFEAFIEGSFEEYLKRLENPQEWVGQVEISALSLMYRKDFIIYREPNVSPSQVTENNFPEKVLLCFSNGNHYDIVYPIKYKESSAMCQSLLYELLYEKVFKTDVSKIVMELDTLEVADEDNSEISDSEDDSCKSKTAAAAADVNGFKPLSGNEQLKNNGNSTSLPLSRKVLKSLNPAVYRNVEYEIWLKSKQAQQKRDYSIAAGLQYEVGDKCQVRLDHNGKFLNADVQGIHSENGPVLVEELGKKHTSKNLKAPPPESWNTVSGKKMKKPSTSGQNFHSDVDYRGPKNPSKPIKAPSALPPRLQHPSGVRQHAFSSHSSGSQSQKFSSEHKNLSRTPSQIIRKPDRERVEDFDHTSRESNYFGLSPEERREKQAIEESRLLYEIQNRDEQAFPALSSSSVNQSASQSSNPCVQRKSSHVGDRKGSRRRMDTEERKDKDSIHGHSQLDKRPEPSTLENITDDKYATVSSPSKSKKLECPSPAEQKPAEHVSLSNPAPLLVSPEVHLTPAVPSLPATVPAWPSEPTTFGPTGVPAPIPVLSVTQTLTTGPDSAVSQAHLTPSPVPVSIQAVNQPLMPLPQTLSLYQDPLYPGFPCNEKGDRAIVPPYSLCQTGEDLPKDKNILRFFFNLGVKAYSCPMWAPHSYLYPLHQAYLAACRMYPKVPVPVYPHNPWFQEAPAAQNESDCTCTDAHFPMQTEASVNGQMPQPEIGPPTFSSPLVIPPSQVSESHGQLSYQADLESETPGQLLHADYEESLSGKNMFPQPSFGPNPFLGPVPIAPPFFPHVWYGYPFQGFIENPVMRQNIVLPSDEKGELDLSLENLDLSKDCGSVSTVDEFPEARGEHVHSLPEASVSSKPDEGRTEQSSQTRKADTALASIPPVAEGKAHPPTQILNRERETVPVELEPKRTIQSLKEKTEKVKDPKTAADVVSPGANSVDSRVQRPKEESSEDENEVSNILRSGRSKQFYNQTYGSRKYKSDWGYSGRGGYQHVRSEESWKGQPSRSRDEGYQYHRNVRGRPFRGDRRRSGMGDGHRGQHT
In short: as §1

OTUD5 = target: T5, OTUD5 (UniProt Q96G74)
T5 sequence (whole entry): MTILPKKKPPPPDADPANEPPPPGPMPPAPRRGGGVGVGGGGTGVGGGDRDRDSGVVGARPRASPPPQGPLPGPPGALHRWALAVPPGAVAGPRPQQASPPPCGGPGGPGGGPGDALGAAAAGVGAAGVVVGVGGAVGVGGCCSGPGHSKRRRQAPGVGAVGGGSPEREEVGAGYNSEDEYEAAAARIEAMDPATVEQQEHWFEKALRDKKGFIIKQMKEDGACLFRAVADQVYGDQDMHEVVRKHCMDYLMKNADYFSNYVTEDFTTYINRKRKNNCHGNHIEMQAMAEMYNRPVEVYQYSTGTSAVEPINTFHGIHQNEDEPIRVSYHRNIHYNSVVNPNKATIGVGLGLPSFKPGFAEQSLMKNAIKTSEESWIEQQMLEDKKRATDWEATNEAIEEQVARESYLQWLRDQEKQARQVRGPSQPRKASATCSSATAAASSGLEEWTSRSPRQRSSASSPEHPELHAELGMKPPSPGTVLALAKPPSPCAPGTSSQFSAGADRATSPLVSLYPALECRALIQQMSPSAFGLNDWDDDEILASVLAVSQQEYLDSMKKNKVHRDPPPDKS
In short: as §1

Measured: log2 ratio of Biotin-Ahx-Ub-VS probe labelling

ATXN3, sequence (P54252 whole entry): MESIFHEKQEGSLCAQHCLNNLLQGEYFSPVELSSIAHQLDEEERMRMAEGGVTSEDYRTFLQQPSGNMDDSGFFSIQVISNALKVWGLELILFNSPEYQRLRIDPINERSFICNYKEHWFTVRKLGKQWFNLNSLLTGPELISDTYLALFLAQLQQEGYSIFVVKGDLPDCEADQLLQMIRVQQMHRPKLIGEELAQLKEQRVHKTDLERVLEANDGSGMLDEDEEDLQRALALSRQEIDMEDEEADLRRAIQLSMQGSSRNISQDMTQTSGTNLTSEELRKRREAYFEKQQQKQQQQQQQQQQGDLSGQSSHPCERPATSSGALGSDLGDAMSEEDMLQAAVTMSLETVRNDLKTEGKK
EIF3H, sequence (O15372 whole entry): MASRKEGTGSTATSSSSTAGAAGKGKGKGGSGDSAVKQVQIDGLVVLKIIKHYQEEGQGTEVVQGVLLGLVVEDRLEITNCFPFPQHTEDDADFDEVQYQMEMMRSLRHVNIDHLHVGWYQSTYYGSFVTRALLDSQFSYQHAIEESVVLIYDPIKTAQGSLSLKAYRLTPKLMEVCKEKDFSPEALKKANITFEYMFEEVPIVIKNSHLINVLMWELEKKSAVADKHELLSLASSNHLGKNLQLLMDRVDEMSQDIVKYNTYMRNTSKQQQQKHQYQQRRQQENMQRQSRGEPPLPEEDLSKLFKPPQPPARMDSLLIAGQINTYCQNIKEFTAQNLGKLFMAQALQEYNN
EIF3F, sequence (O00303 whole entry): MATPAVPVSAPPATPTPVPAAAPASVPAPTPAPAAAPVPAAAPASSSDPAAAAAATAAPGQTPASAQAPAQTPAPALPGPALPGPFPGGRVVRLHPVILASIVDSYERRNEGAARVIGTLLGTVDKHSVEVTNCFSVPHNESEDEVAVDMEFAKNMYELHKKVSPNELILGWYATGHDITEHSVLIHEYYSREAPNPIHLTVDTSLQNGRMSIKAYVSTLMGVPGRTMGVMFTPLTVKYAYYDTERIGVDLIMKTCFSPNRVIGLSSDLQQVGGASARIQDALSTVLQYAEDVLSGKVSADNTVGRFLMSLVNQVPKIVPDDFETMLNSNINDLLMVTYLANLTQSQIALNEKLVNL
OTUB1, sequence (Q96FW1 whole entry): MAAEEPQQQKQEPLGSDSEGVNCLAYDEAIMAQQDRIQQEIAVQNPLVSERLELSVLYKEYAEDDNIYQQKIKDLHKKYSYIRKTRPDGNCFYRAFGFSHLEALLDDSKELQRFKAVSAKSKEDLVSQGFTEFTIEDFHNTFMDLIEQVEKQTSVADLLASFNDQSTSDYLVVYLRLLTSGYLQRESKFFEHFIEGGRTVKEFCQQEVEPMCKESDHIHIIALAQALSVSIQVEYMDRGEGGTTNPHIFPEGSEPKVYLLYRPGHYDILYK

O=C(CCl)N1CCC(c2noc3cc(F)ccc23)CC1
active: BAP1 -1.19
inactive: ALG13 0.141 | ATXN3 -0.734 | EIF3F -0.419 | EIF3H 0.209 | FAM105A -0.1 | OTUB1 -0.253 | OTUD4 -0.413 | OTUD5 -0.644
